Source: the supplement of paper PMC8253809
Several values for one entry are separate records, joined by “and”; a condition that tells them apart may be missing. Equal entries are not always repeated.

How the values were obtained:
Experiment in all cases: growth inhibition (% activity, log2 RLU normalised to DMSO / staurosporine); higher = more growth inhibition
Conditions in all cases: 33 µM
DIPGX29 = system: DIPGX29 (H3.3 K27M diffuse intrinsic pontine glioma line)
Outline: (§1)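 The growth-inhibition value is the median over replicates. pHGG cell lines and H9-derived neural stem cells on Geltrex-coated 384-well plates received approved drugs by pin tool at a single final concentration of about 33 μM, in triplicate, for 7 days at 37 °C, 5% CO2. CellTiter-Glo luminescence was log2-transformed and normalised per plate to % activity between solvent and positive control wells.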

DIPGX37 = system: DIPGX37 (H3.3 K27M diffuse intrinsic pontine glioma line)
Outline: as §1

DIPGX7 = system: DIPGX7 (H3.3 K27M diffuse intrinsic pontine glioma line)
Outline: as §1

DIPGX9 = system: DIPGX9 (diffuse intrinsic pontine glioma line)
Outline: as §1

HGGX39 = system: HGGX39 (paediatric high-grade glioma line)
Outline: as §1

HGGX6 = system: HGGX6 (H3.3 G34R paediatric high-grade glioma line)
Outline: as §1

HNSC = system: HNSC
Outline: as §1

SUDIPGIV = system: SUDIPGIV (diffuse intrinsic pontine glioma line)
Outline: as §1

SUDIPGVI = system: SUDIPGVI (diffuse intrinsic pontine glioma line)
Outline: as §1

SUDIPGXIII = system: SUDIPGXIII (diffuse intrinsic pontine glioma line)
Outline: as §1

| SMILES | growth inhibition (DIPGX29) | growth inhibition (DIPGX37) | growth inhibition (DIPGX7) | growth inhibition (DIPGX9) | growth inhibition (HGGX39) | growth inhibition (HGGX6) | growth inhibition (HNSC) | growth inhibition (SUDIPGIV) | growth inhibition (SUDIPGVI) | growth inhibition (SUDIPGXIII) |
| --- | --- | --- | --- | --- | --- | --- | --- | --- | --- | --- |
| Nc1ccc(S(N)(=O)=O)cc1 | -0.377% | 1.14% | 0.22% | 1.31% | 2.44% | 0.596% | -1.62% | -1.35% | 0.652% | 1.2% |
| N=C(N)N | -0.83% | 2.64% | 1.54% | 0.0493% | 0.625% | -0.897% | 7.78% | 1.72% | -0.000495% | -1.47% |
| Nc1[nH]cnc2ncnc1-2 | -2.79% and 0.888% and 0.703% | -2.72% and -1.28% and 1.74% | -0.783% and 2.97% and -0.884% | -3.07% and 2.41% and -1.07% | -1.64% and 3.54% and 2.19% | -4.48% and -0.101% and -1.37% |  | -2.98% and 0.339% and 0.701% | -1.95% and 3.66% and 1.39% | -0.991% and 0.292% and 0.516% |
| Cc1cc(-n2c(=O)[nH]c(=O)n(C)c2=O)ccc1Oc1ccc(SC(F)(F)F)cc1 | 1.92% | 4.99% | 3.64% | 1.95% | 4.82% | 2.18% | 5.28% | 2.64% | 4.98% | -0.649% |
| O=c1cc[nH]c(=O)[nH]1 | 0.309% | 2.71% | 0.41% | 1.11% | 0.158% | 0.91% | -1.21% | 0.441% | 1.23% | -16.8% |
| CCCCCOC(=O)Nc1nc(=O)n([C@@H]2O[C@H](C)[C@@H](O)[C@H]2O)cc1F | -0.544% | 1.13% | 0.087% | 0.193% | 1.46% | 0.0555% | -0.694% | -0.463% | 0.998% | 1.54% |
| Nc1nc(=O)c2c([nH]1)NCC(CNc1ccc(C(=O)N[C@@H](CCC(=O)O)C(=O)O)cc1)N2C=O (stereo partly specified) | -0.552% | 0.652% | -1.46% | -0.907% | -0.954% | -0.876% | 0.438% | -1.59% | 0.511% | -0.342% |
| COc1ccc(Cl)cc1C(=O)NCCc1ccc(S(=O)(=O)NC(=O)NC2CCCCC2)cc1 | -0.549% | 1.98% | -0.628% | -1.16% | 1.11% | 0.0176% | 2.28% | 0.343% | 1.26% | -1.12% |
| CC1(C)O[C@@H]2C[C@H]3[C@@H]4CCC5=CC(=O)C=C[C@]5(C)[C@@]4(F)[C@@H](O)C[C@]3(C)[C@]2(C(=O)CO)O1 | 1.92% | 0.771% | -0.242% | 4.15% | 2.88% | 0.928% | -2.22% | -0.618% | 1.71% | 0.942% |
| CC12CC3CC(C)(C1)CC(N)(C3)C2 | 0.0357% | -0.52% | 0.741% | 1.54% | 1.57% | 1.17% | -0.299% | 0.153% | 0.617% | 1.06% |
| CCOc1ccc2ccccc2c1C(=O)N[C@@H]1C(=O)N2[C@@H]1SC(C)(C)[C@@H]2C(=O)O | -3.12% | -0.795% | 1.5% | -1.14% | -0.856% | -5.66% | 31.9% | -2.67% | -10.4% | 2.26% |
| CCN(CC)CC#CCOC(=O)C(O)(c1ccccc1)C1CCCCC1 (stereo unspecified) | 7.11% and -0.14% | -0.636% and -1.02% | 8.09% and 5.01% | 1.99% and -2.12% | 4.03% and -0.183% | 1.74% and -0.191% |  | 3.76% and -2.81% | -0.8% and -5.89% | 1.45% and 2.55% |
| O=C(O)CCCC[C@@H]1SC[C@@H]2NC(=O)N[C@@H]21 | 0.444% | 0.747% | 0.534% | 1.28% | 2.04% | 2.52% | -1.69% | 1.07% | 1.25% | 0.684% |
| CCCC(=O)O[C@]1(C(=O)COC(C)=O)CC[C@H]2[C@@H]3C[C@H](F)C4=CC(=O)C=C[C@]4(C)[C@@]3(F)[C@@H](O)C[C@@]21C | 1.5% | 1.44% | -0.393% | 2.91% | 2.12% | 0.881% | -3.23% | -4.91% | -0.161% | 1.12% |
| C[C@]12CC[C@@H]3c4ccc(O)cc4CC[C@H]3[C@@H]1CCC2=O | 0.142% | 1.98% | 2.55% | 1.67% | 3.84% | 0.36% | 1.29% | 1.87% | 0.844% | -0.509% |
| NC(=O)NO | -5.64% | -0.579% | -2.73% | -1.74% | -1.77% | -4.15% | 2.98% | -2.11% | -4.44% | 1.21% |
| NC(=O)c1cnccn1 | -1.43% | 0.819% | -1.41% | -0.339% | -2.81% | 1.4% | -0.255% | -2.49% | 0.0834% | 1% |
| CS(=O)(=O)CCNCc1ccc(-c2ccc3ncnc(Nc4ccc(OCc5cccc(F)c5)c(Cl)c4)c3c2)o1 | 6.23% and 13.7% | 3.79% and 6.67% | 8.64% and 16.6% | 4.74% and 6.77% | 7.08% and 12.7% | 3.29% and 14.5% |  | 3.14% and -0.238% | -6.01% and 3.84% | 0.448% and 1.79% |
| CCCN(CCC)S(=O)(=O)c1ccc(C(=O)O)cc1 | -1.26% | 2.49% | 0.672% | 0.0871% | 1.02% | -3.52% | 8.98% | 1.56% | -6.21% | 0.262% |
| CC1OC(n2cc(F)c(=O)[nH]c2=O)C(O)C1O (stereo unspecified) | -0.415% | 1.44% | -1.58% | 1.19% | -0.346% | 1.76% | -0.812% | 2.36% | 0.29% | 1.21% |
| [Na+].[Na+].[Na+].[O]=[V]([O-])([O-])[O-] | -1.42% | 0.923% | -1.78% | 0.306% | 0.285% | -0.94% | -0.354% | -2.76% | -0.971% | 1.36% |
| CCN1CCN(C(=O)N[C@@H](C(=O)N[C@@H]2C(=O)N3[C@@H]2SC(C)(C)[C@@H]3C(=O)O)c2ccccc2)C(=O)C1=O | -0.286% | 0.221% | -0.734% | -1.09% | -0.282% | 0.186% | -1.83% | -0.166% | 0.068% | -11.8% |
| COc1ccc2cc(CCC(C)=O)ccc2c1 | -3.29% | -0.34% | 1.11% | -2.24% | 0.174% | -2.89% | 31.7% | -0.544% | -8.13% | 3.04% |
| C#C[C@]1(O)CC[C@H]2[C@@H]3CCc4cc(O)ccc4[C@H]3CC[C@@]21C | 0.982% | 1.91% | 0.741% | 0.29% | 0.261% | 2.48% | 0.451% | -1.64% | 1.36% | 0.6% |
| COc1ccc(C(=O)CC(=O)c2ccc(C(C)(C)C)cc2)cc1 | -1.88% | -1.81% | -1.16% | -0.752% | -2.78% | -0.501% | -0.539% | -0.769% | -2.64% | -0.991% |
| N=C(N)NC(=O)c1nc(Cl)c(N)nc1N | 1.79% and -1.36% | 1.85% and 0.649% | 1.7% and 0.904% | 2.64% and 0.337% | 2.38% and 4% | -0.794% and 0.512% |  | 7.17% and 6.85% | 2.25% and 2.53% | -0.984% and -0.159% |
| COc1cc2nc(N3CCN(C(=O)c4ccco4)CC3)nc(N)c2cc1OC | 7.72% | -2.22% | 1.17% | 3.48% | -0.781% | 18.9% | -0.602% | -3.54% | -4.38% | -1.72% |
| COc1ccc(CNc2nc(N3CCC[C@H]3CO)ncc2C(=O)NCc2ncccn2)cc1Cl | -1.4% | -6.17% | -0.329% | -0.502% | -0.964% | -0.0101% | -2.71% | -1.36% | -2.1% | -0.559% |
